High-throughput results as filed in PubChem.
Rows were chosen to be rich in hits. Some 0.92% of all compounds tested hit in one or more screens of this group.
Mtb hypoxia rep: reduces hypoxia-regulated biosensor signal in M. tuberculosis | AID 1159583 | 300,000 compounds, 0.1% hits | M. tuberculosis hypoxia-regulated fluorescent reporter, fluorescence | fluorescence inhibition, % (no concentration beside the values); in the data active = fluorescence inhibition mostly above about 23%, no sharp cut-off; inactive = mostly below about 17%
Rv3671c protease: inhibitors of M. tuberculosis serine protease Rv3671c; P9WHR9; inhibition, % at 5.96 µM; 320,000 compounds, 0.048% hits; AID 2606; in the data active = inhibition above about 38%;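 note: extracellular domain of Rv3671c used as enzyme; 0% = enzyme with DMSO and 100% = no enzyme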
Target sequence (P9WHR9 whole entry, looked up, the tested form may be a part): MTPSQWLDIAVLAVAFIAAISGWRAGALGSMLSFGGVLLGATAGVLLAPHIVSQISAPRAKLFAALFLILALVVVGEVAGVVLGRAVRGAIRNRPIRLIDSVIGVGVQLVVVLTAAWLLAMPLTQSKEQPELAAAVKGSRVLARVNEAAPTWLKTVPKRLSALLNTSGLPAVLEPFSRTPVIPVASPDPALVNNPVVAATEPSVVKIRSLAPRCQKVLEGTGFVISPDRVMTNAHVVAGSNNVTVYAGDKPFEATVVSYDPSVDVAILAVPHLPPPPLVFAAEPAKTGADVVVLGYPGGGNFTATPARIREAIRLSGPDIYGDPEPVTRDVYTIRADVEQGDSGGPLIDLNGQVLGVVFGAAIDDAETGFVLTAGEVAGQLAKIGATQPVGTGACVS
Mtb betalactam: beta-lactam sensitization of Mtb H37Rv; 330,000 compounds, 0.27% hits; M. tuberculosis H37Rv growth with meropenem, percent inhibition; inhibition, % at 25 µM; call rule not given here;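 note: growth measured after seven days incubation then overnight dye step; 0% = bacteria only wells and 100% = bacteria with antibiotic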
FadD28 FP inh: inhibitors of Mycobacterium tuberculosis FadD28 bisubstrate binding; FadD28 bisubstrate probe binding, fluorescence polarization; inhibition, % at 12.5 µM; 360,000 compounds, 0.22% hits; AID 588549; in the data active = inhibition above about 8.5%, passing the limit was not always enough; inconclusive = no clear call, values can overlap the other calls
Mtb UGM inh: inhibitors of M. tuberculosis UDP-galactopyranose mutase; purified UGM, fluorescence polarization probe displacement; inhibition, % at 10 µM; 320,000 compounds, 0.06% hits; AID 504406; in the data active = inhibition above about 10%, passing the limit was not always enough; inconclusive = no clear call, values can overlap the other calls
RecA intein inh: Mtb RecA intein splicing inhibition; cell-free RecA intein splicing, fluorescence; inhibition, % (concentration not given with the values); 290,000 compounds, 0.75% hits; AID 2221; in the data active = inhibition above about 30%; inconclusive = no clear call, values can overlap the other calls;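 note: 0% = vehicle wells and 100% = reference inhibitor control wells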
* marks the source's active call; other numbers are inactive results.

For CCN(CC)CCn1c(SCC(=O)NCCC2=CCCCC2)nc2c(sc3ccccc32)c1=O the results were Mtb hypoxia rep 18.0, Rv3671c protease -1.3, Mtb betalactam 4.7, FadD28 FP inh -0.4, Mtb UGM inh 0.4 and RecA intein inh 0.7.
CCc1[nH]nc2c1C(c1ccncc1)C(C#N)=C(N)O2 (stereo not drawn) was read as Mtb hypoxia rep -10.8, Rv3671c protease -8.1, Mtb betalactam 7.3, FadD28 FP inh -2.3, Mtb UGM inh 3.8 and RecA intein inh 25.4.
`O=C(CN1C(=O)/C(=C/c2ccco2)SC1=S)Nc1ccc(O)c(C(=O)O)c1` gave Mtb hypoxia rep 3.8, Rv3671c protease -4.2, Mtb betalactam 1.7, FadD28 FP inh 36.3*, Mtb UGM inh 0.7 and RecA intein inh 8.4.
Cc1cccc(NC(=O)CN2C(=O)S/C(=C\c3cccn3-c3cccc(C(=O)O)c3)C2=O)c1 was read as Mtb hypoxia rep 7.1, Rv3671c protease -24.9, Mtb betalactam -4.9, FadD28 FP inh 61.6*, Mtb UGM inh 0.4 and RecA intein inh -4.8.
For O=C1c2ccccc2C(=O)c2c1ccc(O)c2O the results were FadD28 FP inh 3.6.
For O=C(O)CC(NC(=O)c1ccco1)c1ccco1 (stereo not drawn) the results were Mtb hypoxia rep 7.9, Mtb betalactam -2.8, FadD28 FP inh -1.8, Mtb UGM inh 4.9 and RecA intein inh 1.4.
CC(=O)c1ccc(N2CCN(C(=O)c3nn(C)c4c3CS(=O)(=O)c3ccccc3-4)CC2)cc1 was read as Mtb hypoxia rep 8.3, Rv3671c protease -2.8, Mtb betalactam -0.1, FadD28 FP inh -0.4, Mtb UGM inh -1.5 and RecA intein inh -2.5.
CCOP(=O)(Oc1ccccc1)c1c([N+](=O)[O-])cc(C(F)(F)F)cc1[N+](=O)[O-] (stereo not drawn) was read as Mtb hypoxia rep 41.8*, Rv3671c protease -0.6, Mtb betalactam 98.8, FadD28 FP inh -0.5, Mtb UGM inh 0.9 and RecA intein inh 9.8.
CCOc1cc(C2C(C#N)=C(N)Oc3n[nH]c(C)c32)ccc1OCCN1CCOCC1 (stereo not drawn) was read as Mtb hypoxia rep -6.1, Rv3671c protease -4.5, Mtb betalactam -1.4, FadD28 FP inh 0.4, Mtb UGM inh -0.9 and RecA intein inh 48.3*.
`COc1ccc(/C=C2/C(=O)N(Cc3ccco3)C(=O)N(C(C)C)C2=O)cc1` gave Mtb hypoxia rep -13.6, Rv3671c protease -21.7, Mtb betalactam -6.2, FadD28 FP inh 9.5*, Mtb UGM inh -2.3 and RecA intein inh 7.7.
COc1ccc(CCNC(=O)CCc2nnc(Cc3ccc4c(c3)OCO4)o2)cc1 was read as Mtb hypoxia rep -1.5, Rv3671c protease -8.9, Mtb betalactam inconclusive, FadD28 FP inh -0.9 and Mtb UGM inh -2.9.
For COC(=O)c1c(C)oc2ccc(N(C(=O)c3ccncc3)S(=O)(=O)c3ccc(C)cc3C)cc12 the results were Mtb hypoxia rep -4.0, Rv3671c protease -19.0, Mtb betalactam 10.5, FadD28 FP inh -0.9, Mtb UGM inh -2.3 and RecA intein inh 56.1*.
Screening C=C1CSc2nc(=O)c3c4c(sc3n21)CCC4 returned Mtb hypoxia rep 42.5*, Rv3671c protease -1.9, Mtb betalactam 44.8, FadD28 FP inh -1.2 and Mtb UGM inh 2.1.
NC(=O)Cn1cc(C=C2C(=O)NC(=O)NC2=O)c2ccccc21 was read as Mtb hypoxia rep 8.8, Mtb betalactam -9.6, FadD28 FP inh 2.0, Mtb UGM inh 29.6* and RecA intein inh -3.0.
CSc1ccc(NC(=O)Nc2ccc(C(=O)NCC(=O)O)cc2)cc1 was read as Mtb betalactam -0.6, FadD28 FP inh 10.5*, Mtb UGM inh 0.1 and RecA intein inh 0.1.
For N=c1n(CCN2CCCC2)c2ccccc2n1CC(O)c1ccco1 (stereo not drawn) the results were Mtb hypoxia rep -2.1, Rv3671c protease -1.7, Mtb betalactam -1.6, FadD28 FP inh 0.1, Mtb UGM inh 40.7* and RecA intein inh -1.5.
For CCOC(=O)c1ccccc1OCc1cc(/C=N/n2cnnc2)ccc1OC the results were Rv3671c protease -1.9, Mtb betalactam -10.0, FadD28 FP inh -0.7, Mtb UGM inh -0.7 and RecA intein inh 1.1.
Screening CCCCCCCn1c(=N)n(CC(O)c2ccco2)c2ccccc21 (stereo not drawn) returned Mtb hypoxia rep -7.4, Rv3671c protease 2.0, Mtb betalactam 3.4, FadD28 FP inh -1.4, Mtb UGM inh 1.1 and RecA intein inh 1.2.
`CCCCOc1[nH]c2nc(-c3ccco3)n(Cc3ccco3)c(=N)c2c1C#N` gave Rv3671c protease 9.8, Mtb betalactam 5.2, FadD28 FP inh 10.9*, Mtb UGM inh 3.1 and RecA intein inh -25.3.
`Cc1ccc(NC2=C(N3CCOCC3)C(=O)c3ccccc3C2=O)cc1` gave Mtb hypoxia rep 3.8, Rv3671c protease -139.8, Mtb betalactam 5.3, FadD28 FP inh 0.3, Mtb UGM inh 0.7 and RecA intein inh 41.0*.
Screening COCCNC(=O)Cn1cc(/C=C2\C(=O)NC(=O)N(c3cccc(C)c3C)C2=O)c2ccccc21 returned Mtb hypoxia rep 4.1, Rv3671c protease -3.8, Mtb betalactam -1.4, FadD28 FP inh -0.1, Mtb UGM inh 2.4 and RecA intein inh -0.2.
Screening COCc1[nH]nc2c1C(c1sccc1C)C(C#N)=C(N)O2 (stereo not drawn) returned Mtb hypoxia rep 10.3, Rv3671c protease 2.0, Mtb betalactam 8.8, FadD28 FP inh -3.4, Mtb UGM inh -1.0 and RecA intein inh -1.1.
For COCCCNC1=C(C#N)C(=O)NC(c2cccc([N+](=O)[O-])c2)S1 (stereo not drawn) the results were FadD28 FP inh -0.1.
`O=C(Nc1ccc(N2CCOCC2)c2nonc12)C1CCCC1` gave Rv3671c protease -1.9, Mtb betalactam 1.2, FadD28 FP inh -3.7, Mtb UGM inh 0.7 and RecA intein inh 1.6.
For Cc1ccc(C(=O)Oc2cccc(NC(=O)c3ccccc3)c2)cc1C the results were Mtb hypoxia rep -4.4, Rv3671c protease -101.7, Mtb betalactam 99.2, FadD28 FP inh -4.3, Mtb UGM inh 0.5 and RecA intein inh 15.0.
For Oc1ccc(C=Nc2ccc3ncccc3c2)c(O)c1 the results were Rv3671c protease -6.4, Mtb betalactam 93.3, Mtb UGM inh -2.0 and RecA intein inh 52.7*.
Screening CS(=O)(=O)NCCOc1ccc(S(=O)(=O)N2CCCc3ccccc32)cc1 returned Mtb hypoxia rep 15.2, Rv3671c protease -3.1, Mtb betalactam -4.9, FadD28 FP inh -3.2, Mtb UGM inh -1.7 and RecA intein inh 3.1.
For COc1ccc2ccc3c(c2c1)N=CC1(O3)N(C)c2ccccc2C1(C)C (stereo not drawn) the results were Mtb hypoxia rep 11.0, Rv3671c protease -168.4, Mtb betalactam 3.3, FadD28 FP inh -2.8, Mtb UGM inh 0.8 and RecA intein inh 75.6*.
Screening Oc1ccc(/C(Cc2ccccn2)=N\Nc2ccccc2)c(O)c1 returned Rv3671c protease 2.8, Mtb betalactam -5.6, FadD28 FP inh 0.6, Mtb UGM inh 1.4 and RecA intein inh 19.0.
